# Compound activity deposited in PubChem by National Center for Advancing Translational Sciences (NCATS).
# Rows were chosen to be rich in hits. Some 6.1% of all compounds tested hit in one or more screens of this group.
# D1 PAM: Potentiators of Human D1 Dopamine Receptor: qHTS | HEK293 TREx D1 cells, calcium flux, dopamine EC20 potentiation | D(1A) dopamine receptor (Homo sapiens), P21728 | AID 504651, 2011 | potentiation, % at 10 µM | 360,000 compounds, 0.036% hits; in the data active means potentiation above about 30%; further: 0% is about no effect
# Target sequence (P21728 whole entry, looked up): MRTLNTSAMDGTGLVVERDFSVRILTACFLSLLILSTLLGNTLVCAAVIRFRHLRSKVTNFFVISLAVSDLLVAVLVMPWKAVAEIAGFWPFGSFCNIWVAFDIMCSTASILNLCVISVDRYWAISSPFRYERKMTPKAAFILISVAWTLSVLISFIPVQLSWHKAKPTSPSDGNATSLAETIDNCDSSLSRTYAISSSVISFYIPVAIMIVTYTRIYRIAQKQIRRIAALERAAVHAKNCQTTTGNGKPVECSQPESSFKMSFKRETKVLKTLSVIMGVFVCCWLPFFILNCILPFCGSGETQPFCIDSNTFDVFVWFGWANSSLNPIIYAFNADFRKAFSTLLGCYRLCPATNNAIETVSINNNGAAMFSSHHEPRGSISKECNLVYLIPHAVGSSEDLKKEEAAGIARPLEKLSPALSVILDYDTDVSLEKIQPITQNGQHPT
# D1 antagonist: Antagonist of Human D 1 Dopamine Receptor: qHTS | D(1A) dopamine receptor (Homo sapiens), P21728 | HEK293 TREx D1 cells, calcium flux, dopamine EC80; hits give low values | activity change, negative = inhibition, % at 10 µM | 360,000 compounds, 3.2% hits | AID 504652, 2011; in the data active means activity change below about -30%; further: on the % scale 0 is the no-effect control and ±100 the full control effect
#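 Allosteric or orthosteric antagonism assessed as attenuation of the calcium response to EC80 dopamine, added 180 s after compound, in induced HEK293 Trex D1 cells loaded with no-wash calcium dye.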
# D3 ag: qHTS of D3 Dopamine Receptor Agonist: qHTS; D(3) dopamine receptor (Homo sapiens), P35462; D3R DiscoveRx beta-arrestin cells, luminescence, 90 min; max activation, %; 410,000 compounds, 0.58% hits; in the data active means max activation above about 30%; further: 0% is about no effect
#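 Cells at 1500/well, incubated overnight, then treated with pinned compounds (dopamine as control) for 90 min at 37 degrees C. DiscoveRx reagent added for 30 - 60 minutes at room temperature; luminescence read.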
# DRD3 antagonist: qHTS of D3 Dopamine Receptor Antagonist: qHTS; D(3) dopamine receptor (Homo sapiens), P35462; D3R cells, DiscoveRx beta-arrestin luminescence, antagonist mode; hits give low values; max response, negative = inhibition, %; 360,000 compounds, 2.5% hits; AID 652054, 2013; in the data active means max response below about -50%; further: on the % scale 0 is the no-effect control and ±100 the full control effect
#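 Cells plated overnight at 1500 cells/well, then exposed to library compounds with dopamine controls for 90 minutes at 37 degrees C. DiscoveRx reagent added for 30–60 minutes at room temperature; luminescence read, quantitative HTS format.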
# D1 agonist: Allosteric Agonists of the Human D1 Dopamine Receptor: qHTS; activation, % at 2 µM; 360,000 compounds, 1% hits; HEK293 T-REx D1 cells, calcium flux, agonist mode; AID 504660, 2011; in the data active means activation above about 30%; further: 0% is about no effect
#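 Tetracycline-induced HEK293 TREx D1 cells, force-coupled to calcium signalling, were dye-loaded with a no-wash calcium kit. Compound was pin-added after a 10 s baseline. Fluorescence was read kinetically at 1 cycle/s for 180 s, with calcium rises flagged as agonism.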
# Numbers without * were called inactive; ? = inconclusive; . = no result given; ! = not active in a repeat.
SMILES,D1 PAM,D1 antagonist,D3 ag,DRD3 antagonist,D1 agonist
NC(=O)SCC(=O)Nc1ccc(Cl)cc1,1,14,-11,-53*,3
O=C1CC(c2ccccc2)Cc2[nH]c(=O)c(-c3nc(-c4ccc(F)cc4)cs3)cc21 (stereo unspecified),0,6,-23,.,3
O=C(CCCC(=O)Nc1cccc(Br)c1)N/N=C/c1cc([N+](=O)[O-])ccc1O,2,-8,-21,?,4
O=C(O)CC1S/C(=N/N=C/c2ccc(-c3ccccc3[N+](=O)[O-])o2)NC1=O (stereo unspecified),0,-1,-4,18,1
CC(=O)N1CCc2cc(C(=O)CN3CCC(C)CC3)ccc21,-2,2,-9,-10,2
CC(=O)c1ccc2c(c1)N(CCCN1CCC(CCO)CC1)c1ccccc1S2,-7,-102*,-7,0,11
CCOC(=O)c1ccc(NS(=O)(=O)c2cc3c(cc2C)n(C)c(=O)c(=O)n3C)cc1,3,-29,3,.,0
Cc1ccc(C(=O)Nc2ccc3nc(SCC(=O)N4CCCc5ccccc54)sc3c2)cc1,0,-6,-10,.,8
CN(Cc1ccccc1)C(=O)c1cccc(NC(=O)Cc2ccc(NC(=O)C3CCN(C(=O)CCc4ccccc4)CC3)cc2)c1,.,.,78*,44,.
CC(C)(C)c1cc(C(=O)NCc2ccccc2)ccn1,6,-32*,1,17,7
CC1(C)S[C@@H]2[C@H](NC(=O)C(c3ccccc3)S(=O)(=O)O)C(=O)N2[C@H]1C(=O)O (stereo partly specified),.,.,-13,.,.
O=C(COC(=O)Cc1c[nH]c2ccccc12)Nc1ccccc1,-6,-34*,8,9,5
O=c1c2c(-c3ccccc3)csc2ncn1/N=C/c1cccc([N+](=O)[O-])c1O,-10,-9,-15,-52*,2
O=C(c1ccccc1F)N1CCN(Cc2ccccc2F)CC1,-1,13,-12,-57*,-2
CCNc1c2c3c(cccc3n(C)c1=O)C(=O)c1ccccc1-2,-6,-3,5,6,373*
CC1CCN(c2nc3c(S(=O)(=O)c4cccc(Cl)c4)nnn3c3ccsc23)CC1,-3,6,0,.,5
CCOC(=O)c1nnc2c(-c3ccc(Cl)cc3)c(C)nn2c1C,-3,-1,7,.,2
COc1ccccc1N1CCN(CC(O)COCc2cccs2)CC1 (stereo unspecified),1,-37*,-3,-62*,7
CC1(C)C2CCC1(CS(=O)(=O)N1CCOCC1)C(=O)C2 (stereo unspecified),-2,-13,36*,15,3
CCCN(C(=O)CCNC(=O)c1ccc(Cl)cc1)c1c(N)n(Cc2ccccc2)c(=O)[nH]c1=O,.,-31*,2,-6,10
Cc1ccc(NC(=O)/C(C#N)=C/c2ccc(C)s2)c(C)c1,-2,4,8,13,43*
Cc1cc2nc(C(C)(C)C)c(Cc3ccccc3)n2c(C)c1Br,.,.,-21,-97*,.
Cc1nc2ccccn2c1-c1csc(Nc2cccc(O)c2)n1,2,-4,-3,18,0
CCOc1cc(CNCCc2ccccc2)ccc1OCC(=O)NC(C)(C)C,-3,-4,-8,0,122*
CN(Cc1ccccc1)C(=O)c1cccc(N2C(=O)C3CC=CCC3C2=O)c1 (stereo unspecified),8,0,7,-1,0
CCCCC(=O)Nc1nnc(S(=O)(=O)N(CC)c2ccccc2)s1,3,-5,-3,0,3
CCN(CC)S(=O)(=O)c1ccc(S(=O)(=O)Nc2ccc3c(c2)oc2ccccc23)cc1,-5,-6,1,-58*,3
O=C(NCC(c1cccnc1)N1CCc2ccccc21)c1ccc(F)cc1 (stereo unspecified),-3,-18,-6,.,17
Cc1ccc(C(c2sc3nc(-c4ccco4)nn3c2O)N2CCC3(CC2)OCCO3)cc1 (stereo unspecified),-1,.,1,.,-5
